Records with an inconclusive call do not appear. Activity calls are given as the source filed them. Unless noted, calls come from the whole dose curve; as a rule, active = well fitted curve in the direction sought with a large enough effect in the repeat runs; inconclusive = weak or mixed curves; inactive = no such curve, though single readings can be large; an effect the other way counts as inactive or inconclusive.
Assays:
[1] = qHTS assay to identify small molecule HDAC inhibitors (AID 1259364);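 note: wild-type HCT-116 cells with endogenous class I/II HDAC activity; top concentration of the series differs between compounds; nearly all actives have a fitted effect of over 45% in size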
How it was run: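 After a 2 hr compound incubation (37C, 5% CO2), HCT-116 cells seeded at 1,500/well the day before received HDAC-Glo reagent; signal read as luminescence after 30 min at room temperature.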

[2] = qHTS assay to identify small molecule HDAC inhibitors - cell viability counter screen (AID 1259365); note: series mostly up to about 92 µM; nearly all actives have a fitted effect of over 50% in size
How it was run: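 After overnight seeding at 1,500 cells per well, wild-type HCT-116 cultures took up compounds in DMSO for 2hr at 37 C. Viable cell content came from luminescence with CellTiter-Glo.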

[3] = qHTS assay to identify small molecule agonists of the sonic hedgehog signaling (Shh) pathway - cell viability counter screen (AID 1259366); note: nearly all actives have a fitted effect of over 50% in size; note: potency is the fitted concentration of half-maximal effect
How it was run: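 Same-well cytotoxicity read. Gli1-Luc reporter 3T3 cells; compounds 24hr, 37C/5% CO2; CellTiter-Fluor fluorescence.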

[4] = qHTS assay to identify small molecule antagonists of the sonic hedgehog signaling (Shh) pathway - cell viability counter screen (AID 1259367); note: nearly all actives have a fitted effect of over 55% in size; note: potency is the fitted concentration of half-maximal effect
How it was run: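 Conditioned medium drove Shh signaling in 3T3 Gli1-Luc cells exposed to compounds at 37C and 5% CO2. Viability was determined from CellTiter-Fluor fluorescence, with reagent incubated 1 hr after 23 hr of treatment.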

[5] = qHTS assay to identify small molecule agonists of the sonic hedgehog signaling (Shh) pathway (AID 1259368; calls by dose curve;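 note: NIH/3T3-derived 3T3Gli1-Luc cells carrying a stable Gli1-driven firefly luciferase reporter; series mostly up to about 92 µM; nearly all actives have a fitted effect of over 15% in size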)
How it was run: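 Stable NIH/3T3 Gli1-Luc reporter clone; 24 hr cpd exposure after a 4 hr settling period; luminescence endpoint.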

[6] = qHTS assay to identify small molecule antagonists of the sonic hedgehog signaling (Shh) pathway (AID 1259369; calls by dose curve; note: nearly all actives have a fitted effect of over 45% in size; note: potency is the fitted concentration of half-maximal effect)
How it was run: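 Gli1 transcriptional reporter (firefly Luc) in NIH/3T3 background, conditioned-medium activated. 24hr exposure, luminescence endpoint.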

[7] = molecular target: Estrogen receptor beta (Homo sapiens) (UniProt Q92731); experiment: qHTS assay to identify small molecule agonists of the estrogen receptor beta (ER-beta) signaling pathway (AID 1259377; active = well fitted activation curve with a large enough effect in the signal ratio in the repeat runs, not every such curve was filed as active; the % refers to the signal ratio)
How it was run: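 Read-out: beta-lactamase FRET fluorescence. Cell line: ER-beta-UAS-bla HEK293T in 2% charcoal-stripped FBS. Exposure: 16 hr at 37C. Substrate step: 2 h at room temperature.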

[8] = molecular target: Estrogen receptor beta (Homo sapiens) (UniProt Q92731); experiment: qHTS assay to identify small molecule antagonists of the estrogen receptor beta (ER-beta) signaling pathway (AID 1259378; active = well fitted inhibition curve with a large enough effect in the signal ratio in the repeat runs, not every such curve was filed as active; the % refers to the signal ratio)
How it was run: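 ER-beta-UAS-bla HEK293T (GripTite) cells in 2% charcoal-stripped FBS medium were preincubated 6 hr at 37C, dosed with compound, then stimulated with 1 nM E2 (final) for 16 hr; beta-lactamase reporter read by B/G FRET fluorescence after 2 hr substrate loading.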

[9] = qHTS assay to identify small molecule phospholipidosis (PLD) inducers (AID 1259344; active = well fitted curve in the direction sought with a large enough effect; an effect the other way counts as inactive or inconclusive)
How it was run: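 After 4 h attachment on collagen I, HepG2 cells were dosed with compound alongside LipidTOX Red, kept 24 h at 37 C, fixed, and imaged for lamellar phospholipid pits.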

[10] = qHTS assay to identify small molecule agonists of the androgen receptor (AR) signaling pathway in the presence of an antagonist - cell viability counter screen (AID 1259379); note: potency is the fitted concentration of half-maximal effect; nearly all actives have a fitted effect of over 25% in size
How it was run: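 Counter screen for cell viability run in parallel with the AR agonist-mode luciferase assay. MDA-kb2 cells were co-treated with nilutamide (3.0uM final) and compounds, then incubated 16 hr at 37C, and CellTiter-Fluor fluorescence was measured.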

Measured: Potency

Estrogen receptor beta (Homo sapiens), sequence (Q92731 whole entry, looked up): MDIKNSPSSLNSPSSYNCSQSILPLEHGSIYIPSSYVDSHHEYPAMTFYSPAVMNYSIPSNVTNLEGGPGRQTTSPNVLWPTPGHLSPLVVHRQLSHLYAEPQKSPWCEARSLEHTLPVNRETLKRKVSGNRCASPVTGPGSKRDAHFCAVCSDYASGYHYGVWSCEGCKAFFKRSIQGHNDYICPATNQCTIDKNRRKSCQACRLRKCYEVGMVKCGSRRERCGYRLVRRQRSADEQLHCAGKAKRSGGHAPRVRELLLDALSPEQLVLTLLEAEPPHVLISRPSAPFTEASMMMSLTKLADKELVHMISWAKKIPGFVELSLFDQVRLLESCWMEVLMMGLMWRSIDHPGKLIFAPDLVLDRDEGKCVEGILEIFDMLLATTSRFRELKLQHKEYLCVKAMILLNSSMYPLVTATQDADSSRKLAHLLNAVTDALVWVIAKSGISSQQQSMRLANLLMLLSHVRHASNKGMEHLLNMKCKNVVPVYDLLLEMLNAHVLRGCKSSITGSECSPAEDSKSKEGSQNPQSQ

Oc1ccc(C2(c3ccc(O)c(C4CCCCC4)c3)CCCCC2)cc1C1CCCCC1
active: [3] 19.3 µM | [4] 21.7 µM | [6] 12.2 µM
inactive: [1] | [2] | [5]

CN1CCN(C)CC1
inactive: [1] | [2] | [3] | [4] | [5]

Nc1cc([N+](=O)[O-])ccc1Cl
not listed: [9] | [10]
inactive: all other assays above

CC(C)(C)c1ccc2c(S(=O)(=O)O)c(C(C)(C)C)ccc2c1
inactive: [9]

CC1(C)[C@H](C(=O)OCc2cccc(Oc3ccccc3)c2)[C@@H]1C=C(Cl)Cl
inactive: [1] | [2] | [3] | [4] | [5] | [6]

CCCOC(=O)c1ccc(O)cc1
active: [6] 2.43 µM
inactive: [9] | [2] | [3] | [4] | [5]

CC(=O)N(C)C
inactive: [1]

CN(C/C=C/c1ccccc1)Cc1cccc2ccccc12
not listed: [2] | [7] | [10]
inactive: all other assays above

CCCCCN=C(N)N/N=C/c1c[nH]c2ccc(OC)cc12
active: [3] 8.41 µM | [4] 13.3 µM | [6] 1.68 µM | [10] 13.3 µM
inactive: [9] | [1] | [5]

Clc1cccc(Cl)n1
inactive: [1] | [2] | [3] | [4] | [5] | [6]

ClC(c1ccccc1)(c1ccccc1)c1ccccc1
inactive: [1] | [2] | [3] | [4] | [5] | [6]

Nc1ccc(N)c([N+](=O)[O-])c1
active: [3] 27.3 µM | [4] 21.7 µM | [6] 8.63 µM | [10] 54.5 µM
inactive: [9] | [1] | [5]

Source: PubChem BioAssay (Tox21)
